Compound activity as filed in PubChem BioAssay.
The sample as a whole holds a higher share of hits than the screen did.
VP16 counter – VP16 counterscreen qHTS for inhibitors of ROR gamma transcriptional activity | Drosophila S2 Gal4-VP16 UAS-luciferase, luminescence, 20 h | Potency, µM (titrated, usually from 53.6 µM), inactives show at the top dose activity, negative = inhibition, usual class: inhibitors | hit rate 3.5% among 310,000;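 further: Gal4-VP16 expression switched on by copper sulfate through the metallothionein promoter; potency means the concentration at half of the fitted maximal effect; on the % scale 0 is the no-effect control and ±100 the full control effect; nearly all actives have a fitted effect of over 50% in size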
Giardia killer – Small Molecules that selectively kill Giardia lamblia: qHTS; Giardia lamblia trophozoite viability; activity change, % at 7.66 µM, hits read low; hit rate 0.15% among 340,000; AID 540267, 2011; in the data active means activity change below about -80%; inconclusive means between about -30% and that limit;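 further: parasites exposed to compound for two days anaerobically before the ATP read; on the % scale 0 is the no-effect control and ±100 the full control effect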
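Trophozoites 100 cells/well + cpd; 48 hrs, 37 deg C, anaerobic. ATPLite 1-Step added, 15-30 min RT, luminescence read (ATP-based viability).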
RORgamma inh – qHTS for inhibitors of ROR gamma transcriptional activity. Nuclear receptor ROR-gamma (Mus musculus), P51450. Drosophila S2 Gal4-RORgamma UAS-luciferase reporter, 20 h. Potency, µM (titrated, usually from 53.6 µM), inactives show top-dose activity change, negative = inhibition, most hits filed as inhibitors. hit rate 5.4% among 310,000; further: potency means the concentration at half of the fitted maximal effect; on the % scale 0 is the no-effect control and ±100 the full control effect; nearly all actives have a fitted effect of over 60% in size
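Stably transfected Drosophila Schneider cells are the test system, with ROR gamma fused to Gal4 and luciferase under UAS control; luminescence is read after 20 hr of 700 uM copper sulfate induction at ambient temperature.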
ERG-DNA inh – qHTS for Small Molecule Inhibitors of the ERG Ets/DNA interaction. Transcriptional regulator ERG (Homo sapiens), P11308. fluorescence polarization, His-ERG Ets domain / labelled DNA. Potency, µM (top dose mostly 76.9 µM), without a hit: at the top dose FP activity, negative = inhibition, actives largely listed as inhibitors. hit rate 0.028% among 370,000. AID 624246, 2012; active means well fitted inhibition curve with a large enough effect in the polarisation, with a control signal flat; inconclusive means small, poorly fitted or top-dose-only effect, or effect the other way, or a change in a side signal; inactive means no such curve, though single readings can be large or run the other way; the % refers to the polarisation;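 further: polarization taken with two DNA probes labelled with fluorescein and Texas red; potency means the concentration at half of the fitted maximal effect; % of control where 0% means no effect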
Target sequence (P11308 whole entry, looked up, the tested form may be a part): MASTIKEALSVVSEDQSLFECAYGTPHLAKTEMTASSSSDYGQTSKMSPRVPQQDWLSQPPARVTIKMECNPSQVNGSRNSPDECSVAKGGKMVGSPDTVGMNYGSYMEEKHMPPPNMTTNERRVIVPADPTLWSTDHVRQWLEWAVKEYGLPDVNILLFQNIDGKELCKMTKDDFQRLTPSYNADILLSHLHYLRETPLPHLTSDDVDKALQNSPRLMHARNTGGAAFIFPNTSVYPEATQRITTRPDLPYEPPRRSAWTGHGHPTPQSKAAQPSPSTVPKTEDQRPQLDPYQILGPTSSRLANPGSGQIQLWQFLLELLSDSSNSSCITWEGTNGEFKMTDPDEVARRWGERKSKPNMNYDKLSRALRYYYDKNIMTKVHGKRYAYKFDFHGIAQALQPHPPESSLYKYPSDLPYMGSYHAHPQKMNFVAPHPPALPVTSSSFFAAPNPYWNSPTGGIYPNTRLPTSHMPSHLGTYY
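His-tagged ERG Ets domain (1 uM in the protein solution; 300mM KCl, 50mM Tris-HCl, 1mM EDTA, 1mM DTT, pH 7.5) received compound, then a probe mix of 5 nM fluorescein-DNA and 100nM Texas-615-DNA. Fluorescence polarization was read for both dyes.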
a7 integrin act – qHTS for Activators of Integrin-Mediated Alleviation for Muscular Dystrophy; hit rate 0.064% among 350,000; alpha7betagal myoblasts, beta-gal FDG fluorescence, 48 h; AID 624291, 2012; Potency, µM (top dose mostly 38.3 µM), inactives show at the highest dose activation, usual class: activators;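 further: potency means the concentration at half of the fitted maximal effect; 100% = response of the positive control SU9516; nearly all actives have a fitted effect of over 60% in size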
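alpha7betagal+/- myoblasts (passage 13, 250/well) treated 48 h at 37C with compounds at 1:260 dilution of DMSO stock. Lysed, then beta-galactosidase activity read as FDG fluorescence (ex 480/em 540) after 30 min, with pre-read for autofluorescence.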
An asterisk follows results filed as active; ? = inconclusive; · = no result given; ! = not confirmed by another sample; [ ] = dose if it differs, or a comment. Unless noted, the call rests on the fitted dose curve; in most records, active means well fitted curve in the direction sought with a large enough effect; inconclusive means small, poorly fitted or top-dose-only effect, or another doubt; inactive means no such curve, though single readings can be large; an effect the other way counts as inactive or inconclusive.

SMILES	VP16 counter	Giardia killer	RORgamma inh	ERG-DNA inh	a7 integrin act
COC(=O)C[C@@](O)(CCC(C)(C)O)C(=O)O[C@@H]1C(OC)=C[C@]23CCCN2CCc2cc4c(cc2[C@@H]13)OCO4	0.11µM*	·	0.089µM*	·	·
N[C@H](CCP(=O)(O)O)C(=O)O	7%	·	26%	·	·
O=C(Nc1ccc(Cl)cc1)N1CC2CC(C1)c1cccc(=O)n1C2 (configuration not stated)	10%	8	9%	5%	-2%
N#CC(C#N)=NNc1ccc(OC(F)(F)F)cc1	0.35µM*	·	1µM*	·	·
COc1cccc(-n2c(=S)[nH]c3ccccc3c2=O)c1	?	10	4.5µM*	25%	10%
NCCNc1ccc([N+](=O)[O-])c2cccnc12	4%	-15	-35%	1%	0%
C[C@]12C=CC(=O)C=C1CC[C@@H]1[C@@H]2CC[C@@]2(C)[C@H]1CC[C@]2(C)O	3%	·	20%	·	·
CC(C)c1ccc(N2C(=O)NC(=O)/C(=C/C=C/c3ccco3)C2=O)cc1	13µM*	-3	-99%	16%	-44%
COC1C=CC23c4cc5c(cc4CN(CC2O)C3C1)OCO5 (configuration not stated)	1.3µM*	·	3.2µM*	·	·
O=c1cc(-c2ccc(O)c(O)c2)oc2cc(O)cc(O)c12	11µM*!	30	22µM*!	-5%	-23%
Clc1ccccc1Cl	-13%	·	?	·	·
Cc1cc(C)cc(OP(=O)(Oc2cc(C)cc(C)c2)Oc2cc(C)cc(C)c2)c1	4%	·	-4%	·	·
COc1cc(-n2c(=S)[nH]c3ccccc3c2=O)c(Cl)cc1Cl	5.6µM*	28	2.8µM*	-8%	-13%
CCOC(=O)c1cc(C)sc1/N=C/C1C(=O)NC(=S)NC1=O	4%	9	16µM*	10%	5%
COc1cc(C)cc(CN2CC=C(c3ccccc3)CC2)c1O	?	-13	11µM*	1%	-58%
Cc1ccc(C(=O)n2c(N)nc3ccccc32)cc1	6.3µM*	-81*	1.6µM*	11%	5%
COc1cc2c(cc1OC)[C@@H]1C(=O)c3ccc4c(c3OC1CO2)CC(C(C)C)O4 (some centres not stated)	8.9µM*	·	0.1µM*	·	·
O=C(NC(=S)N1C[C@H]2C[C@H](C1)c1cccc(=O)n1C2)c1ccc(Cl)cc1	?	-21	4.5µM*	-8%	8%
O=C(NCC1=C(c2ccc3ccccc3c2)C[C@@H]2CC[C@H]1N2Cc1ccco1)c1ccncc1	·	·	·	·	-37%
CCOC(=O)c1c(/N=C/C2C(=O)NC(=S)NC2=O)sc(C)c1C	-8%	·	-10%	·	·
Cc1cc(N2C(=O)CC(N3CCC(n4c(=O)[nH]c5ccccc54)CC3)C2=O)no1 (configuration not stated)	-2%	4	3.2µM*	-5%	2%
Oc1cccc2nc3ccccc3nc12	5µM*	5	?	2%	-16%
COc1ccc2[nH]c(C)c(CCNCc3cc(OC)c4c(c3)OCO4)c2c1	·	-17	·	15%	-47%
CCCCN(CC)c1c([N+](=O)[O-])cc(C(F)(F)F)cc1[N+](=O)[O-]	8%	·	3%	·	·
C[C@]12CC(=CO)C(=O)C[C@@H]1CC[C@@H]1[C@@H]2CC[C@@]2(C)[C@H]1CC[C@]2(C)O	10µM*	·	?	·	·
SMILES	VP16 counter	Giardia killer	RORgamma inh	ERG-DNA inh	a7 integrin act
CC[C@]1(O)CC(O[C@@H]2CC(N(C)C)C(O)C(C)O2)c2c(cc3c(c2O)C(=O)c2c(O)cccc2C3=O)C1C(=O)OC (some centres not stated)	4.5µM*	·	2.2µM*	·	·
CC(C)C[C@H]1C(=O)N2CCC[C@@H]2[C@@]2(O)O[C@](NC(=O)[C@@H]3C=C4c5cccc6[nH]cc(c56)C[C@@H]4N(C)C3)(C(C)C)C(=O)N12	-12%[17 µM]	·	9%[16.9 µM]	·	·
c1ccoc1	3%	·	15%	·	·
COC(=O)c1ccc(COC(=O)c2nn(C)c(=O)c3ccccc23)cc1	?	-1	?	-5%	?
CCC1CN2CCC1CC2C(O)c1ccnc2ccc(OC)cc12 (configuration not stated)	-3%	·	10%	·	·
CC(C)c1ccc(OCC(=O)N2CCN(CCc3ccncc3)CC2)cc1	·	·	·	-1%	·
CN1CCN(C(=O)COc2ccc(-c3nc4ccccc4s3)cc2)CC1	10µM*	?	5µM*	·	-1%
COC1=CC23CCCN2CCc2cc4c(cc2C3C1O)OCO4 (configuration not stated)	-3%	·	-12%	·	·
CN1CCN(C(=O)COc2ccc3ccccc3c2)CC1	1%	6	3%	-2%	16%
CCN(CC)C(=O)c1ccc(NC(=O)c2cc(S(=O)(=O)N3CCCCCC3)ccc2OC)cc1	·	49	·	-3%	-36%
C=C(C)C1Cc2c(ccc3c(=O)c4c(oc23)COc2cc(OC)c(OC)cc2-4)O1 (configuration not stated)	-2%	·	6%	·	·
Cc1nnc2n1-c1ccc(Cl)cc1C(c1ccccc1)=NC2	25%	·	2.5µM*	·	·
COCc1cc(C)c(C#N)c(=S)[nH]1	?	1	4µM*	8%	0%
COc1ccc(CN2CCCC(C(=O)c3ccccc3SC)C2)cc1O (configuration not stated)	8%	12	-1%	-4%	0%
CC(C)C1C(=O)O[C@@H]2CCN3CC=C(COC(=O)[C@](C)(O)[C@]1(C)O)[C@H]23 (some centres not stated)	-4%	·	-31%	·	·
C=C1[C@@H]2C[C@]3(C(CC2=O)[C@]24C5C[C@H]3[C@H]2N(CC)C[C@]5(C)CC[C@@H]4O)[C@@H]1O (some centres not stated)	-5%	·	-23%	·	·
O=C(c1ccc(Cl)cc1)C1CCCN(Cc2ccc3ncccc3c2)C1 (configuration not stated)	7.1µM*	14	?	-13%	0%
COc1c(C(C)(C)C)cc([N+](=O)[O-])c(C)c1[N+](=O)[O-]	9%	·	7%	·	·
Oc1cc(O)cc(/C=C/c2ccc(O)cc2O)c1	·	-19	·	-3%	-1%
Cc1cccc(CCNCc2cc3cccc(C)c3[nH]c2=O)c1	7.9µM*	7	?	-13%	-36%
O=C(O)CCC1NCC2CC1CN1CCCCC21 (configuration not stated)	10%	·	-26%	·	·
